# Screening results from PubChem BioAssay.
# KB-V1 MDR tox = kills drug-selected multidrug resistant KB-V1 cells; 400,000 compounds, 3.4% hits; Potency, µM (titrated, usually from 46.1 µM), actives largely listed as cytotoxic; KB-V1 MDR cells viability, CellTiter-Glo, 72 h; also: % is scaled to controls: 0 for no effect and ±100 for the full control effect; nearly all actives have a fitted effect of over 60% in size
#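 qHTS viability screen in drug-selected KB-V1 MDR cells: 72 h compound treatment at 37 degrees C, ATP luminescence end point.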
# MCF10A rerep = induces DNA re-replication in MCF 10a normal breast cells; MCF 10A DNA re-replication, Hoechst nuclear intensity, 48 h; Potency, µM (doses to about 46.1 µM), inactives show at the highest dose activity, positive = re-replication, most hits filed as activators; 350,000 compounds, 2.9% hits; AID 624296; also: % of control where 0% means no effect; nearly all actives have a fitted effect of over 50% in size
# KB-3-1 tox = kills parental KB-3-1 adenocarcinoma cells. KB-3-1 viability, CellTiter-Glo ATP luminescence, 72 h. Potency, µM (doses to about 46.1 µM), most hits filed as cytotoxic. 400,000 compounds, 1.4% hits; also: % is scaled to controls: 0 for no effect and ±100 for the full control effect; nearly all actives have a fitted effect of over 60% in size
#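 72 h, 37 °C compound treatment of KB-3-1 parental cells; CellTiter-Glo added, 10 min, luminescence read. Data corrected against DMSO-only plates and normalized before curve fitting.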
# HT1080NT lethal = kills 2HG-producing HT-1080-NT fibrosarcoma cells. HT-1080-NT fibrosarcoma viability, CellTiter-Glo ATP luminescence, 48 h. Potency, µM (top dose mostly 46.1 µM), for the others: at the top dose activity, negative = less viability, actives largely listed as cytotoxic. 360,000 compounds, 1.6% hits;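 also: NT is the 2HG producing partner of a matched IDH1 knockdown line; 0% = DMSO-treated cells and -100% = media-only wells without cells; nearly all actives have a fitted effect of over 55% in size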
#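 HT-1080-NT fibrosarcoma cells (2HG-overproducing), 750 cells/well in RPMI with 5% FBS, dosed after 2 h and incubated 48 h at 37C. CellTiter-Glo luminescence normalized to DMSO and no-cell wells; concentration-response curves fitted and classed.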
# HT1080 IDH1KD tx = kills HT-1080 cells with IDH1 knockdown. AID 686971. Potency, µM (doses to about 46.1 µM), for inactives: top-dose activity, negative = toxicity, actives largely listed as cytotoxic. 360,000 compounds, 2% hits. HT-1080 IDH1 knockdown viability, ATP luminescence, 48 h;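 also: 0% = DMSO wells and -100% = cell-free medium wells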
#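 CellTiter-Glo luminescence after 48 h compound exposure at 37 degrees C of IDH1-knockdown HT-1080 cells in 5% FBS RPMI. %Activity scaled between DMSO wells and cell-free media wells, with curves fitted and assigned curve classes.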
# SW480 rereplic = DNA re-replication induction in SW480 cells; SW480 DNA re-replication, Hoechst DNA content imaging, 48 h; Potency, µM (titrated, usually from 46.1 µM), inactives show at the highest dose re-replication activation, usual class: activators; 340,000 compounds, 1.8% hits; AID 624297; also: % of control where 0% means no effect; nearly all actives have a fitted effect of over 55% in size
#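 SW480 cells exposed to compounds for 48 hr at 37 C, 5% CO2, then Hoechst-stained 40 min. Nuclear DNA content imaged by fluorescence scanning (405 nm excitation, 500-530 nm emission); re-replication scored as increased high-intensity nuclei.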
# * marks the source's active call; other numbers are inactive results; i = inactive; u = inconclusive; x = no result given; [ ] = another dose, or the depositor's remark. This is a sample that favours compounds with a hit; in the whole collection about 8% have one here. Calls follow the shape of the dose curve; as a rule, active = well fitted curve in the direction sought with a large enough effect; inconclusive = small, poorly fitted or top-dose-only effect, or another doubt; inactive = no such curve, though single readings can be large; an effect the other way counts as inactive or inconclusive. Potency is read from the fitted curve at half-maximal effect.
SMILES,KB-V1 MDR tox,MCF10A rerep,KB-3-1 tox,HT1080NT lethal,HT1080 IDH1KD tx,SW480 rereplic
CCS(=O)(=O)c1ncc(Cl)c(C(=O)Nc2ccccc2OC)n1,u,2.3µM*,2.6µM*,-17%,u,2.9µM*
COc1ccc(C2c3ccc(O)cc3Oc3ncn4nc(-c5cccnc5)nc4c32)cc1OC (stereo not drawn),i,0%,u,16µM*,15µM*,u
COc1cc(CC(=O)N2CCc3ccccc32)cc(OC)c1OC,u,2%,i,-3%,-14%,2%
COC(=O)c1c(NC(=S)NN2CCOCC2)sc2c1CCCC2,i,11%,i,0%,11%,0%
Cc1cccc(Cc2c(C)nc3nc(SCC(=O)NCc4ccccc4)nn3c2C)c1,i,x,15µM*,x,x,x
CC(C)C1C(=O)N(Cc2cn(Cc3ccco3)nn2)CCS(=O)(=O)N1Cc1ccc(-c2ccc(Cl)c(Cl)c2)cc1 (stereo not drawn),13µM*,x,i,u,u,x
COc1ccc(C2Nc3ccccc3C(=O)N2Cc2ccccc2)cc1COc1ccc(NC(C)=O)cc1 (stereo not drawn),i,x,i,x,x,x
O=C(CSc1ccccn1)Nc1nc2ccccc2s1,i,4%,i,-2%,-2%,-7%
COc1cc(F)ccc1S(=O)(=O)N1CCN(C23CC4CC(CC(C4)C2)C3)CC1,i,3%,u,-1%,-10%,0%
Cc1ccc(S(=O)(=O)CCC(=O)N2CCc3ccccc32)cc1,21µM*,-15%,i,1%,0%,-20%
COc1cccc(Sc2ccccc2/C=N/NC(N)=O)c1,u,u,2.9µM*,u,u,6.5µM*
S=C(SSC(=S)N1CCOCC1)N1CCOCC1,i,x,i,1.2µM*,0.73µM*,x
CCCn1c(=O)c(C(=O)NCCc2ccccc2)c(O)c2ccccc21,u,9%,u,17%,-1%,-2%
CCOC(=O)C1=C(CN2CCC(C)CC2)NC(=O)NC1c1ccc(F)cc1 (stereo not drawn),i,x,i,x,x,x
COCC(=O)Nc1ncc(S(=O)(=O)c2ccc([N+](=O)[O-])cc2)s1,i,9%,i,0%,-16%,-6%
CC(=O)c1ccc(NC(=O)C2CCC(CNS(=O)(=O)c3cccc4nsnc34)CC2)cc1 (stereo not drawn),i,x,i,x,x,x
COc1cccc2c1C(=O)c1c(O)c3c(c(O)c1C2=O)CC(O)(C(C)=O)CC3OC1CC(O)C(O)C(C)O1 (stereo not drawn),u,-6%,u,u,23µM*,u
CC(=O)Nc1cccc(-c2ccnc3c2CC(C)(C(=O)Nc2cccc(C(C)=O)c2)O3)c1 (stereo not drawn),i,x,u,-10%,15µM*,x
COc1ccc(Cc2nnc(NC(=O)c3cc(OC)cc(OC)c3)s2)cc1,i,13µM*,i,-23%,-26%,102%
Cc1ccc(S(=O)(=O)CC(=O)N(CCCN2CCOCC2)c2nc3c(F)cccc3s2)cc1,i,-8%,i,18%,4%,-4%
Cc1ccc(Cl)cc1N1CCN(C(=O)c2sc3nc4n(c(=O)c3c2C)CCC4)CC1,i,x,i,x,x,x
Cc1ccc(NC(=O)CCc2nc(-c3ccccc3F)no2)c(C)c1,i,x,i,x,x,x
O=C(/C=C/c1ccccc1)NC(NC(=S)Nc1ccc(Cl)cc1Cl)C(Cl)(Cl)Cl (stereo not drawn),u,12µM*,i,-24%,u,u
O=C(Nc1ccc(N2CCN(C(=O)c3ccco3)CC2)cc1)c1cc(Br)ccc1Cl,2.1µM*,u,u,u,u,u
CCOC(=O)[C@]12CCC=C1N(Cc1cccc3ccccc13)C(=O)[C@H](CC(=O)NCc1cccs1)C2,u,x,u,u,-30%,x
SMILES,KB-V1 MDR tox,MCF10A rerep,KB-3-1 tox,HT1080NT lethal,HT1080 IDH1KD tx,SW480 rereplic
Cc1cc(Cl)cc(Br)c1OCCCN1C(=O)NC(C)(C)C1=O,18µM*,10%,u,-4%,5%,6%
O=C(COc1ccc(F)cc1)Nc1nc(-c2ccccn2)cs1,5.8µM*,15%,u,-20%,u,u
Cc1ccc(C(=O)Nc2nc(-c3cc(Cl)sc3Cl)cs2)cc1,i,26µM*,i,-13%,-17%,0%
CCOCCc1nn2c(=O)cc(COC(=O)c3ccccc3NC(=O)c3ccc(C)cc3)nc2s1,i,x,i,x,x,x
COc1ccc(C2NC(=O)NC(C)=C2C(=O)Nc2cc(C)cc(C)c2)c(OC)c1 (stereo not drawn),i,x,i,x,x,x
COc1ccc(CCNC(=O)c2cc3c(=O)n4cccc(C)c4nc3n(Cc3ccco3)c2=N)cc1OC,i,u,i,-2%,4%,u
COc1ccc(CNS(=O)(=O)CCNC(=O)c2ccccc2)cc1,i,-1%,i,-9%,-12%,1%
CC(C)(C)CC(=O)Nc1cc(S(=O)(=O)N2CCCCCC2)ccc1Cl,18µM*,u,i,0%,-13%,u
COc1ccccc1NS(=O)(=O)c1ccc(-c2cc(C)no2)s1,u,17%,7.3µM*,u,u,-6%
O=C(CCl)c1cc2c3c(c1)CC(=O)N3CCC2,i,u,i,-14%,u,16µM*
COc1cccc(-c2nc(C(=O)NCCCN3CCOCC3)cc3c2[nH]c2ccccc23)c1,18µM*,u,i,-18%,-14%,u
